According to PubChem BioAssay (Tox21):
Inconclusive results are not listed. Active and inactive are the calls of the source. Unless noted, calls follow the shape of the full dose curve.

Tests used:
[1] = qHTS assay to identify small molecule antagonists of the vitamin D receptor (VDR) signaling pathway - cell viability counter screen (AID 743225; active = well fitted curve in the direction sought with a large enough effect in the repeat runs; an effect the other way counts as inactive or inconclusive; also: % is scaled to controls: 0 for no effect and ±100 for the full control effect; nearly all actives have a fitted effect of over 50% in size)
Procedure, shortened: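 In this counter screen, VDR-bla HEK 293T cells receive test compound plus 3 nM final calcitriol for 16 h at 37C. Room-temperature steps of 2 h with the beta-lactamase substrate, then 30 min with CellTiter-Glo, precede the luminescence read.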

[2] = qHTS assay to identify small molecule agonists of the NFkB signaling pathway (AID 1159509; active = well fitted curve in the direction sought with a large enough effect in the signal ratio in the repeat runs, not every such curve was filed as active; the % refers to the signal ratio; also: series mostly up to about 61 µM; % is scaled to controls: 0 for no effect and ±100 for the full control effect)
Procedure, shortened: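 Agonist activity was read as beta-lactamase-driven FRET change (460 and 530 nm emission, 405 nm excitation) following 1.5 hr substrate loading at room temperature. Beforehand, ME-180 NFkB-bla reporter cells were treated with compounds for 5 hr at 37 C.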

[3] = qHTS assay to identify small molecule agonists of the NFkB signaling pathway - cell viability counter screen (AID 1159515); also: series mostly up to about 61 µM; % is scaled to controls: 0 for no effect and ±100 for the full control effect; nearly all actives have a fitted effect of over 55% in size
Procedure, shortened: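 Counter screen run alongside the NFkB-bla agonist assay: ME-180 reporter cells exposed to compounds for 5 hr, then lysed with CellTiter-Glo in the same wells. Luminescence, read after 30 min, reflects viable cells.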

[4] = qHTS assay to identify small molecule agonists of the endoplasmic reticulum stress response signaling pathway (AID 1159516; active = well fitted activation curve with a large enough effect in the signal ratio in the repeat runs, not every such curve was filed as active; the % refers to the signal ratio; also: % is scaled to controls: 0 for no effect and ±100 for the full control effect)
Procedure, shortened: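 For this screen, HeLa cells stably carrying beta-lactamase under the ER stress response element received test compounds, positive controls or DMSO for 5 hr at 37 C; B/G FRET substrate was then added and dual-wavelength emission recorded.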

[5] = qHTS assay to identify small molecule agonists of the endoplasmic reticulum stress response signaling pathway - cell viability counter screen (AID 1159517); also: series mostly up to about 61 µM; % is scaled to controls: 0 for no effect and ±100 for the full control effect; nearly all actives have a fitted effect of over 50% in size
Procedure, shortened: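 Cpd-treated ESRE-bla HeLa (5 hr, 37 C) → LiveBLAzer 2 hr RT → CellTiter-Glo 30 min RT → luminescence.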

[6] = qHTS assay to identify small molecule antagonists of the retinoid-related orphan receptor gamma (ROR-gamma) signaling pathway - cell viability counter screen (AID 1159520; active = well fitted curve in the direction sought with a large enough effect in the repeat runs; an effect the other way counts as inactive or inconclusive; also: % is scaled to controls: 0 for no effect and ±100 for the full control effect; nearly all actives have a fitted effect of over 50% in size)
Procedure, shortened: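 Tet-on ROR gamma CHO cells (1,000/well) were plated 4 hr, given compounds in DMSO for 2 hr at 37 C, then induced with 1 uM final doxycycline for 16 hr. Viability was read as ATP by CellTiter-Glo luminescence after 30 min.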

[7] = qHTS assay to identify small molecule agonists of the AP-1 signaling pathway - cell viability counter screen (AID 1159525); also: nearly all actives have a fitted effect of over 55% in size
Procedure, shortened: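 Each titration point was normalised to DMSO and tetra n-octyl ammonium bromide controls. The read was Cell Titer Glo luminescence after 30 min at RT, following 5 h compound exposure of ME-180 AP-1-bla cells at 37 °C.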

[8] = qHTS assay to identify small molecule agonists of the AP-1 signaling pathway (AID 1159526); also: % is scaled to controls: 0 for no effect and ±100 for the full control effect
[9] = qHTS assay to identify small molecule agonists of the RXR signaling pathway - cell viability counter screen (AID 1159529; active = well fitted curve in the direction sought with a large enough effect in the repeat runs; an effect the other way counts as inactive or inconclusive;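 also: HEK 293T cells carrying an RXR-alpha UAS beta-lactamase reporter; series mostly up to about 77 µM; % is scaled to controls: 0 for no effect and ±100 for the full control effect; nearly all actives have a fitted effect of over 50% in size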)
Procedure, shortened: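 Viability read-out for the RXR-alpha agonist qHTS: luminescent CellTiter-Glo signal after 30 min at RT. HEK 293T bla reporter cells, 2% charcoal-stripped FBS, 16 hr compound incubation; tetraoctyl ammonium bromide as cytotoxic control.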

[10] = qHTS assay to identify small molecule antagonists of the retinoid acid receptor (RAR) signaling pathway - cell viability counter screen (AID 1159551; active = well fitted curve in the direction sought with a large enough effect in the repeat runs; an effect the other way counts as inactive or inconclusive; also: % is scaled to controls: 0 for no effect and ±100 for the full control effect; nearly all actives have a fitted effect of over 35% in size)
Procedure, shortened: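 Measured by luminescent ATP detection, viability reflects C3RL4 cells treated 6 h at 37 C with test chemicals in the presence of 1 uM (final) retinol.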

[11] = qHTS assay to identify small molecule antagonists of the retinoic acid receptor (RAR) signaling pathway (AID 1159552; active = well fitted curve in the direction sought with a large enough effect in the repeat runs; an effect the other way counts as inactive or inconclusive)
Procedure, shortened: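 Using a RARE-driven luciferase construct in C3RL4 cells, retinol at 1 uM final provided the agonist stimulus while compounds were co-applied. After 6 hours at 37 C, luminescence was recorded to flag inhibitors of retinol signaling.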

[12] = qHTS assay to identify small molecule agonists of the retinoic acid receptor (RAR) signaling pathway (AID 1159553; active = well fitted curve in the direction sought with a large enough effect in the repeat runs; an effect the other way counts as inactive or inconclusive; also: potency is read from the fitted curve at half-maximal effect)
Procedure, shortened: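 6 hr compound exposure (DMSO vehicle) of overnight-plated C3RL4 RARE-luc cells at 37 C; luminescence quantified after 30 min RT with luciferase reagent.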

[13] = target: Retinoic acid receptor RXR-alpha (Homo sapiens) (UniProt P19793); test: qHTS assay to identify small molecule agonists of the RXR signaling pathway (AID 1159527); also: nearly all actives have a fitted effect of over 35% in size; also: potency is read from the fitted curve at half-maximal effect; as to activation: % is scaled to controls: 0 for no effect and ±100 for the full control effect
Procedure, shortened: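 Fluorescence ratio readout (460 vs 530 nm) from GeneBLAzer RXR-alpha HEK 293T cells after 16 hr compound treatment; cells seeded 5 hr beforehand in low-serum, charcoal-stripped medium.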

Chain of Retinoic acid receptor RXR-alpha (Homo sapiens) (P19793 whole entry, looked up): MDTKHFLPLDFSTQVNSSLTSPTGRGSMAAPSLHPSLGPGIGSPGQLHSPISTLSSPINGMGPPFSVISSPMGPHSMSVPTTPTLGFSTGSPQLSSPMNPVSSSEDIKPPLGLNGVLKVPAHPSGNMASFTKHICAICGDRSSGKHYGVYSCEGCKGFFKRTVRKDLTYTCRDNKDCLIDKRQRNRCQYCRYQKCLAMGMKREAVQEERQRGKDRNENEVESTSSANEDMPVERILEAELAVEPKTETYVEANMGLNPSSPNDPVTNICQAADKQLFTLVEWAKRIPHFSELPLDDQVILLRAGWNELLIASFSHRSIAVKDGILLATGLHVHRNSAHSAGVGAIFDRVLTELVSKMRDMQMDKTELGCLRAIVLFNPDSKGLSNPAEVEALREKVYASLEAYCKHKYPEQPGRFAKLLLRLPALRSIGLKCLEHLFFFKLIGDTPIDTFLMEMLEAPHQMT

O=C(O)c1c(O)c(-c2ccccc2)nc2ccccc12
inactive: Potency [1] | outcome [2] | outcome [3] | outcome [4] | outcome [5] | Potency [6] | outcome [7] | outcome [8] | Potency [9] | Potency [10] | Potency [11]

CN(C)C(=O)Nc1ccc(Oc2ccc(Cl)cc2)cc1
active: Potency [12] 61.1 µM
inactive: Potency [1] | outcome [2] | outcome [3] | outcome [4] | outcome [5] | Potency [6] | outcome [7] | outcome [8] | Potency [9] | Potency [10] | Potency [11]

CC(C)C(=O)O
inactive: Potency [1] | outcome [2] | outcome [3] | outcome [4] | outcome [5] | Potency [6] | outcome [7] | outcome [8] | Potency [13] | Potency [9] | Potency [10]

CCCOC(=O)c1ccc(N)cc1
active: Potency [12] 23.7 µM
inactive: Potency [1] | outcome [2] | outcome [3] | outcome [4] | outcome [5] | Potency [6] | outcome [7] | outcome [8] | Potency [13] | Potency [10] | Potency [11]

CN1CCN(c2c(F)cc3c(=O)c(C(=O)O)cn4c3c2OCN4C)CC1
inactive: outcome [2] | outcome [3] | outcome [4] | outcome [5] | activity, negative = cytotoxicity [6] 0.283% [at 19 µM] | viability change, negative = cytotoxic [7] 12.5% [at 15.8 µM] | activation [8] 4.3% [at 15.8 µM] | activation [13] 9.65% [at 15.8 µM] | activity change, negative = cytotoxicity [9] 2.53% [at 15.8 µM] | activity change, negative = cytotoxicity [10] -0.366% [at 19 µM]

CC1=C(C=O)C(C)(C)CCC1
inactive: Potency [1] | outcome [2] | outcome [3] | outcome [4] | outcome [5] | Potency [6] | outcome [7] | outcome [8] | Potency [13] | Potency [9] | Potency [10]

Cn1c(=O)c2c(ncn2CC(=O)O)n(C)c1=O
inactive: Potency [1] | outcome [2] | outcome [3] | outcome [4] | outcome [5] | Potency [6] | outcome [7] | outcome [8] | Potency [13] | Potency [9] | Potency [10]

CCCCC(CC)C(=O)OCCOCCOCCOCCOC(=O)C(CC)CCCC (stereo not drawn)
inactive: outcome [2] | outcome [3] | outcome [4] | outcome [5] | Potency [6] | outcome [7] | outcome [8] | Potency [9] | Potency [10] | Potency [12]

CCC(C(=O)OCCOCCN(CC)CC)c1ccccc1 (stereo not drawn)
inactive: Potency [1] | outcome [2] | outcome [3] | outcome [4] | outcome [5] | Potency [6] | outcome [7] | outcome [8] | Potency [13] | Potency [10] | Potency [12]

CC(=O)N(c1onc(C)c1C)S(=O)(=O)c1ccc(N)cc1
inactive: Potency [1] | outcome [2] | outcome [3] | outcome [4] | outcome [5] | Potency [6] | outcome [7] | outcome [8] | Potency [9] | Potency [10] | Potency [12]

Nc1ccc(C(=O)OCCCOC(=O)c2ccc(N)cc2)cc1
inactive: Potency [1] | outcome [2] | outcome [3] | outcome [4] | outcome [5] | Potency [6] | outcome [7] | outcome [8] | Potency [9] | Potency [10] | Potency [11]

O=C(O)Cc1ccc(-c2ccccc2)cc1
inactive: outcome [2] | outcome [3] | outcome [4] | outcome [5] | Potency [6] | outcome [7] | outcome [8] | Potency [9] | Potency [10] | Potency [11] | Potency [12]

CCOCCn1c(C2CCN(CCc3ccc(C(C)(C)C(=O)O)cc3)CC2)nc2ccccc21
inactive: Potency [1] | outcome [2] | outcome [3] | outcome [4] | outcome [5] | Potency [6] | outcome [7] | outcome [8] | Potency [13] | Potency [9] | Potency [10]

C=CC(C)(O)CCCC(C)CCCC(C)CCCC(C)C (stereo not drawn)
inactive: Potency [1] | outcome [2] | outcome [3] | outcome [4] | outcome [5] | Potency [6] | outcome [7] | outcome [8] | Potency [9] | Potency [11] | Potency [12]
active: Potency [13] 6.13 µM

N#C[C@@H]1C[C@@H]2C[C@@H]2N1C(=O)[C@@H](N)C12CC3CC(CC(O)(C3)C1)C2
inactive: outcome [2] | outcome [3] | outcome [4] | outcome [5] | Potency [6] | outcome [7] | outcome [8] | Potency [13] | Potency [9] | Potency [10]

CCOC(=O)c1ccccc1OC
inactive: Potency [1] | outcome [2] | outcome [3] | outcome [4] | outcome [5] | Potency [6] | outcome [7] | outcome [8] | Potency [9] | Potency [10] | Potency [12]

CCCCCCOC(=O)CCCCCCCC(=O)OCCCCCC
inactive: outcome [2] | outcome [3] | outcome [4] | outcome [5] | Potency [6] | outcome [7] | outcome [8] | Potency [13] | Potency [9] | Potency [10]

CNC(=O)N(c1ccccc1)c1ccccc1
inactive: Potency [1] | outcome [2] | outcome [3] | outcome [4] | outcome [5] | Potency [6] | outcome [7] | outcome [8] | Potency [9] | Potency [10] | Potency [12]

CC(CCO)CCc1ccccc1 (stereo not drawn)
inactive: outcome [2] | outcome [3] | outcome [4] | outcome [5] | Potency [6] | outcome [7] | outcome [8] | Potency [9] | Potency [10]

CCCCCC=CCC=CCCCCCCCC(=O)OCC
inactive: Potency [1] | outcome [2] | outcome [3] | outcome [4] | outcome [5] | Potency [6] | outcome [7] | outcome [8] | Potency [10]

COC(=O)CC(=O)C(C)(C)C
inactive: outcome [2] | outcome [3] | outcome [4] | outcome [5] | Potency [6] | outcome [7] | outcome [8] | Potency [10]
